# Experimental data as given in PubChem BioAssay.
# For some of these results: Results with a measured potency or affinity are listed apart. The list shows a part of the results. Active and inactive are the calls of the source.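 How the source made its calls, unless noted: active means dose curve with midpoint inside tested range, moderate steepness, plateau gap beyond fit error, low compound glow and bead-link interference; inactive means the rest.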
# Tests used:
# [1] = biological target: Cell division control protein 42 homolog (Homo sapiens) (UniProt P60953); test: inhibition of fluorescent GTP binding to constitutively active Cdc42 – biochemical, multiplex bead flow cytometry, Bodipy-FL-GTP, dose response (AID 1333;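 active means fitted half-maximal concentration within the tested dose range, moderate curve steepness, a statistically real signal drop, and little compound fluorescence or tag-binding interference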)
# [2] = biological target: Cell division control protein 42 homolog (Homo sapiens) (UniProt P60953); test: inhibition of fluorescent GTP binding to wildtype Cdc42 – biochemical, multiplex bead flow cytometry, Bodipy-FL-GTP, dose response (AID 1334;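 active means fitted half-maximal concentration within the tested range, moderate curve steepness, significant signal drop, and little compound fluorescence or bead-linkage interference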); conditions: bead-based flow cytometry, Bodipy-FL-GTP binding to GST-Cdc42; at 100 µM (top of the series)
# [3] = tested on: Ras-related protein Rab-7a (dog), GTP binding; test: blockers of fluorescent GTP binding to Rab7 – biochemical, wildtype, multiplex bead flow cytometry, dose response (AID 1336; call rule not given here)
# [4] = biological target: Ras-related C3 botulinum toxin substrate 1 (Homo sapiens) (UniProt P63000); test: inhibition of wildtype Rac1 nucleotide loading – biochemical, multiplex bead flow cytometry, dose response (AID 1340); conditions: GST-Rac1 beads, Bodipy-FL-GTP binding; at 100 µM (top of the series)
# [5] = biological target: GTPase HRas (Homo sapiens) (UniProt P01112); test: blockade of GTP loading onto mutant Ras – biochemical, activated mutant, multiplex bead flow cytometry, dose response (AID 1341;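 active means dose-response curve with midpoint inside the tested range, moderate steepness, significant amplitude and little compound fluorescence or bead-attachment interference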;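 further: GST-tagged constitutively activated Ras mutant immobilized on beads and multiplexed with other GTPases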)
# [6] = interference with biotin-avidin bead interaction – biochemical, flow cytometry, bead-based, counter-screen for RGS protein interaction modulators (AID 1783;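 active means inhibition above 50%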;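 further: median green fluorescence of gated singlet beads compared with DMSO control wells; 0% = DMSO wells and 100% = complete loss of bead fluorescence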); conditions: streptavidin beads, fluorescein-biotin binding, at 10 µM, stronger effect = higher value
# [7] = biological target: Guanine nucleotide-binding protein G(o) subunit alpha (Homo sapiens) (UniProt P09471); test: retest of RGS8-Galphao interaction hits – biochemical, multiplexed bead flow cytometry, single concentration, confirmation (AID 1836; in the data active means binding response below about 72% or above about 130%; inactive means in between;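 further: Galphao activated as GDP AlF4 complex before binding bead RGS8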); conditions: bead-based flow cytometry RGS8-Galphao binding, fluorescence; at 10 µM; actives lie on both sides
# [8] = biological target: Guanine nucleotide-binding protein G(o) subunit alpha (Homo sapiens) (UniProt P09471); test: retest of RGS7-Galphao interaction hits – biochemical, multiplexed bead flow cytometry, single concentration, confirmation (AID 1837; in the data active means response below about 75% or above about 130%; inactive means in between;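 further: fluorescent Galphao activated with GDP and aluminum fluoride binding bead-coupled RGS7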); conditions: bead-based flow cytometry RGS7-Galphao binding; at 10 µM; actives lie on both sides
# [9] = biological target: Regulator of G-protein signaling 16 (Homo sapiens) + Guanine nucleotide-binding protein G(o) subunit alpha (Homo sapiens) (UniProt O15492+P09471); test: RGS16 and Galphao interaction regulators – biochemical, single concentration, multiplexed bead flow cytometry, confirmation (AID 1838; in the data active means response below about 74% or above about 130%; inactive means in between;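 further: Galphao activated as the GDP aluminium fluoride complex binding bead-coupled RGS16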); conditions: bead-based flow cytometry, at 10 µM, actives lie on both sides
# [10] = biological target: Guanine nucleotide-binding protein G(o) subunit alpha (Homo sapiens) (UniProt P09471); test: RGS4 and Galphao interaction regulators – biochemical, single concentration, multiplexed bead flow cytometry, confirmation (AID 1840; in the data active means binding response below about 74% or above about 130%; inactive means in between); conditions: at 10 µM, actives lie on both sides
# [11] = biological target: Guanine nucleotide-binding protein G(o) subunit alpha (Homo sapiens) + Regulator of G-protein signaling 19 (Homo sapiens) (UniProt P09471+P49795); test: RGS19 interaction with Gαo, hit retest – biochemical, single point, multiplexed bead flow cytometry, confirmation (AID 1841; in the data active means response below about 50% or above about 160%; inactive means in between;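 further: 100% = no compound control and 0% = blank background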); conditions: bead-based flow cytometry RGS19-Galphao binding; at 10 µM; actives lie on both sides
# [12] = hit retest on RPL19A-GFP reporter strain – cell-based, S. cerevisiae, flow cytometry, cherry picks, mother/daughter gates, confirmation (AID 2270;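 active means GFP response below 50% of the DMSO control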); conditions: 3 h, at 10 µM, stronger effect = lower value, 100 = same GFP as DMSO wells
# [13] = yeast TOR pathway reporter LAP4-GFP change – cell-based, cherry picks, flow cytometry, mother/daughter gates, confirmation (AID 2271;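 active means GFP response above 150% of the DMSO control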;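 further: ratio of sample to DMSO plate mean so 100% equals DMSO level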); conditions: S. cerevisiae LAP4-GFP strain, 3 h, at 10 µM, stronger effect = higher value
# [14] = TOR pathway reporter MEP2-GFP, retest of hits – S. cerevisiae, flow cytometry GFP, cherry picks, confirmation (AID 2272;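 active means GFP response above 150% of the DMSO control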;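 further: ratio of well signal to plate DMSO mean so 100% equals DMSO level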); conditions: S. cerevisiae MEP2-GFP strain, 3 h, at 10 µM, stronger effect = higher value
# [15] = yeast AGP1-GFP fluorescence change, single-dose – cell-based, flow cytometry, S. cerevisiae, cherry picks, confirmation (AID 2273;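 active means GFP response above 150% of the DMSO level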;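 further: median GFP channel fluorescence over the whole cell population gate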); conditions: S. cerevisiae AGP1-GFP strain, 3 h, at 10 µM
# [16] = TOR pathway CIT2 reporter hit retest – S. cerevisiae, GFP fusion, cherry picks, mother/daughter gates, confirmation (AID 2274;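 active means GFP response above 150% of the DMSO level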); conditions: S. cerevisiae CIT2-GFP strain, flow cytometry, 3 h, at 10 µM, stronger effect = higher value
# [17] = measured here: daughter cell gate
# [18] = measured here: mother cell gate
# [19] = measured here: daughter cell gate response
# [20] = measured here: mother cell gate response
# Chain of Cell division control protein 42 homolog (Homo sapiens) (P60953 whole entry, looked up): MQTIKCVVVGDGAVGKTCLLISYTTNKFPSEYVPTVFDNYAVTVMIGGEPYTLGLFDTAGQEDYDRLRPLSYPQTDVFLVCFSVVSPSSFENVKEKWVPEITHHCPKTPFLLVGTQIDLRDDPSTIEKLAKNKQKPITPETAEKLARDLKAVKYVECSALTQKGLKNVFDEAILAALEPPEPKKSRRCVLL
# Chain of Guanine nucleotide-binding protein G(o) subunit alpha (Homo sapiens) (P09471 whole entry, looked up): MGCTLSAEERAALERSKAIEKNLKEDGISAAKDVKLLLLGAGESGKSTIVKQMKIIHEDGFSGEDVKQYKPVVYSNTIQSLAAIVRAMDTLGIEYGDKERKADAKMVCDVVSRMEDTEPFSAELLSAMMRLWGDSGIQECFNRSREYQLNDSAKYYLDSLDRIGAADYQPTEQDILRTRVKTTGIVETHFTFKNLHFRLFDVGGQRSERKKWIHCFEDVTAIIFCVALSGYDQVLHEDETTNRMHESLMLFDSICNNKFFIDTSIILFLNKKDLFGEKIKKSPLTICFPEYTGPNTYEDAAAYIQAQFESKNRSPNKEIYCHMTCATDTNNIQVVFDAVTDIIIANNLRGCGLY
# Chain of Regulator of G-protein signaling 16 (Homo sapiens) + Guanine nucleotide-binding protein G(o) subunit alpha (Homo sapiens) (O15492 whole entry, looked up): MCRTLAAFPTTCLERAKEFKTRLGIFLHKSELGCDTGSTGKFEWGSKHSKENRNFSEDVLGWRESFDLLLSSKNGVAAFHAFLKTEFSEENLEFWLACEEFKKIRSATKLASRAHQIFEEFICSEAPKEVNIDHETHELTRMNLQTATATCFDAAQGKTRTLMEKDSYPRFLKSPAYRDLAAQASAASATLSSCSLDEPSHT
# Chain of Regulator of G-protein signaling 16 (Homo sapiens) + Guanine nucleotide-binding protein G(o) subunit alpha (Homo sapiens) (P09471 whole entry, looked up): as the sequence (P09471 whole entry, looked up) above
# Chain of Guanine nucleotide-binding protein G(o) subunit alpha (Homo sapiens) + Regulator of G-protein signaling 19 (Homo sapiens) (P09471 whole entry, looked up): as above
# Chain of Guanine nucleotide-binding protein G(o) subunit alpha (Homo sapiens) + Regulator of G-protein signaling 19 (Homo sapiens) (P49795 whole entry, looked up): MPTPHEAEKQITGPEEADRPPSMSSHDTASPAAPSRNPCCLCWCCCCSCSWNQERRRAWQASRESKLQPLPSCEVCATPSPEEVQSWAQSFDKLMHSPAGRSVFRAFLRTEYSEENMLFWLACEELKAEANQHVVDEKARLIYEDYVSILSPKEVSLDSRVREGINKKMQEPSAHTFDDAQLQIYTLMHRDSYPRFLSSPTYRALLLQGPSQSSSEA
smiles,measurement,setting,value
COCCCn1c(N)c(C(=O)Nc2sc3c(c2C(=O)OC)CCCC3)c2nc3ccccc3nc21,outcome,[1],inactive
same,"fluorescence, percent of control (lower = inhibition)",[2],85.2%
same,outcome,[3],inactive
same,"GTP binding signal, raw median fluorescence (lower = inhibition) (MCF (arbitrary fluorescence units))",[4],139
same,outcome,[5],inactive
O=C(O)c1cn(Cc2ccc(Br)cc2)c2ccccc12,outcome,[1],inactive
same,"fluorescence, percent of control (lower = inhibition)",[2],91.7%
same,outcome,[3],inactive
same,"GTP binding signal, raw median fluorescence (lower = inhibition) (MCF (arbitrary fluorescence units))",[4],74
same,outcome,[5],inactive
CN(C)c1ccc(/C=C/C=C2/C(=O)NC(=O)N(c3ccccc3)C2=O)cc1,outcome,[1],inactive
same,"fluorescence, percent of control (lower = inhibition)",[2],23.6%
same,outcome,[3],inactive
same,"GTP binding signal, raw median fluorescence (lower = inhibition) (MCF (arbitrary fluorescence units))",[4],155
same,outcome,[5],inactive
CC(Oc1ccc(-c2ccccc2)cc1)C(=O)O (stereo unspecified),outcome,[1],inactive
same,"fluorescence, percent of control (lower = inhibition)",[2],126%
same,outcome,[3],inactive
same,"GTP binding signal, raw median fluorescence (lower = inhibition) (MCF (arbitrary fluorescence units))",[4],213
same,outcome,[5],inactive
O=C(O)c1cn(Cc2ccc(F)cc2)c2ccccc12,outcome,[1],inactive
same,"fluorescence, percent of control (lower = inhibition)",[2],106%
same,outcome,[3],inactive
same,"GTP binding signal, raw median fluorescence (lower = inhibition) (MCF (arbitrary fluorescence units))",[4],91.8
same,outcome,[5],inactive
Nc1ccc(C(=O)N/N=C2/CN3CCC2CC3)cc1,inhibition,[6],-1.4% (inactive)
same,binding response (% of control),[7],102% (inactive)
same,response (percent of control binding),[8],98.3% (inactive)
same,response (% of control binding),[9],99.4% (inactive)
same,binding response (% of control),[10],100% (inactive)
same,response (percent of control binding),[11],92.4% (inactive)
Cc1ccccc1OCCCn1cc(C(=O)O)c2ccccc21,outcome,[1],inactive
same,"fluorescence, percent of control (lower = inhibition)",[2],68.3%
same,outcome,[3],inactive
same,"GTP binding signal, raw median fluorescence (lower = inhibition) (MCF (arbitrary fluorescence units))",[4],37.8
same,outcome,[5],inactive
O=C1C(=O)c2ccccc2-c2ccccc21,GFP response vs DMSO,[12],122% (inactive)
same,GFP response vs DMSO,[12]; [17],106%
same,GFP response vs DMSO,[12]; [18],116%
same,GFP response relative to DMSO,[13],171% (active)
same,GFP response relative to DMSO,[13]; [19],143%
same,GFP response relative to DMSO,[13]; [20],169%
same,GFP response vs DMSO,[14],117% (inactive)
same,"GFP response, % of DMSO",[15],126% (inactive)
same,"GFP response, % of DMSO",[16],88.7% (inactive)
same,"GFP response, % of DMSO",[16]; [17],89.9%
same,"GFP response, % of DMSO",[16]; [18],82.6%
CC12CN3CC(C)(CN(C1)C31CCOCC1)C2=O,GFP response vs DMSO,[12],95.6% (inactive)
same,GFP response vs DMSO,[12]; [17],96.9%
same,GFP response vs DMSO,[12]; [18],96.6%
same,GFP response relative to DMSO,[13],99.2% (inactive)
same,GFP response relative to DMSO,[13]; [19],97.6%
same,GFP response relative to DMSO,[13]; [20],100%
same,GFP response vs DMSO,[14],96.2% (inactive)
same,"GFP response, % of DMSO",[15],99.5% (inactive)
same,"GFP response, % of DMSO",[16],101% (inactive)
same,"GFP response, % of DMSO",[16]; [17],103%
same,"GFP response, % of DMSO",[16]; [18],101%
COc1ccc(-c2cc(=NCCCCCC(=O)O)c3cc(C)ccc3o2)cc1,outcome,[1],inactive
same,"fluorescence, percent of control (lower = inhibition)",[2],34.9%
same,outcome,[3],inactive
same,"GTP binding signal, raw median fluorescence (lower = inhibition) (MCF (arbitrary fluorescence units))",[4],132
same,outcome,[5],inactive
Cc1cc(OCCCn2cc(C(=O)O)c3ccccc32)ccc1Cl,outcome,[1],inactive
same,"fluorescence, percent of control (lower = inhibition)",[2],58.1%
same,outcome,[3],inactive
same,"GTP binding signal, raw median fluorescence (lower = inhibition) (MCF (arbitrary fluorescence units))",[4],28.5
same,outcome,[5],inactive
O=C(O)c1cn(Cc2ccccc2F)c2ccccc12,outcome,[1],inactive
same,"fluorescence, percent of control (lower = inhibition)",[2],93%
same,outcome,[3],inactive
same,"GTP binding signal, raw median fluorescence (lower = inhibition) (MCF (arbitrary fluorescence units))",[4],68.4
same,outcome,[5],inactive
Cc1nc2c(=O)n(C)c(=O)nc-2n(C)n1,outcome,[3],inactive
same,"GTP binding signal, raw median fluorescence (lower = inhibition) (MCF (arbitrary fluorescence units))",[4],251
same,outcome,[5],inactive
